In all, about 5,000 sequences were measured (“log2 normalized fluorescence”: median about 0.089, highest 2% from about 0.81 on). Shown is part of a subset that was picked to be rich in the highest values.

Results on 53 sequences are retold here after paper PMC5515408, “Sequence-specific DNA binding by MYC/MAX to low-affinity non-E-box motifs”.

Sequence of MYC (p64);MAX (p21), in MYC:MAX (P01106 16-454, chain 1 of 2): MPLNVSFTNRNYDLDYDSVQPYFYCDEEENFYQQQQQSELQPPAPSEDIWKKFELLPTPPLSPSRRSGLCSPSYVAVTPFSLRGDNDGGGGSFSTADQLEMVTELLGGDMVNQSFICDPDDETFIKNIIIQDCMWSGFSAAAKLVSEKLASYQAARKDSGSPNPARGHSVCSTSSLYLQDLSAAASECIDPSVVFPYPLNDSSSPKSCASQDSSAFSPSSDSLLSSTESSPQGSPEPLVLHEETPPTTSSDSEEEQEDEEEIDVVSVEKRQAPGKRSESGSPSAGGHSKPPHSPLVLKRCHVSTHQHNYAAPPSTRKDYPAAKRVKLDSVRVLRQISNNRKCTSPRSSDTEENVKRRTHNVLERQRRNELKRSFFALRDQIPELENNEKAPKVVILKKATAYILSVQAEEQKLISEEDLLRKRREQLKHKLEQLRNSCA
Sequence of MYC (p64);MAX (p21), in MYC:MAX (P61244 other isoform, or with tags, fused parts or gaps |, chain 2 of 2): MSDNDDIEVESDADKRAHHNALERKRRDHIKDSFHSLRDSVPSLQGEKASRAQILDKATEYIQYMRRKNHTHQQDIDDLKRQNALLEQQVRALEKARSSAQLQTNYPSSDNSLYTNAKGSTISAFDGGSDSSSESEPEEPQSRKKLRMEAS

The test concerns the target MYC (p64);MAX (p21), in MYC:MAX (human;human, UniProt P01106-1;P61244-2 1-439;1-151, |). As to the kind of experiment: protein-binding microarray (anti-MAX antibody); PBM: 15 mM Tris-HCl pH 7.5, 100 mM KCl, 0.075% NP40, 7.5 mM beta-mercaptoethanol, 375 ng/ul BSA, 8 ng/ul poly(dA-dT):(dA-dT), 550 ng complex, 60 min, room tempe; high values mean tight binding. The settings on record: protein: recombinant;recombinant; tags: 6xHis;6xHis; copies: 1;1; label: 3' end of printed strand (linker) attached to glass slide; dsDNA, one strand shown. Put shortly: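 For each of ~5000 unique double-stranded 12-nt sequences, spotted in triplicate on a custom Agilent glass array, binding of His-tagged human MYC:MAX or MAX:MAX dimers is reported as log2 normalized fluorescence. The dimers (550 ng, E. coli-expressed) were incubated for 60 min at room temperature in Tris-KCl buffer, pH 7.5, with NP40, BSA and poly(dA-dT) competitor. Detection used anti-MAX and secondary antibodies with a 543 nm scan.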
On to “CCGGCCGACACGCGGTATTAATAGCTAAGATTACTATATCGACG”, for which the binding signal is 0.697 log2 normalized fluorescence. Next, “CCGGCCTGCACGTGGTATTAATAGCTAAGATTACTATATCGACG”: 0.875 log2 normalized fluorescence; “CCGGCGGCCACGTGGTATTAATAGCTAAGATTACTATATCGACG”: 0.783 log2 normalized fluorescence.

Turning to “CCGGCTGACACGAGATATTAATAGCTAAGATTACTATATCGACG”, the binding signal was 0.491 log2 normalized fluorescence.

Turning to “CCGGCTGACACGTAGTTTTAATAGCTAAGATTACTATATCGACG”, the binding signal was 0.406 log2 normalized fluorescence. “CCGGCTGAGCAACTGTATTAATAGCTAAGATTACTATATCGACG”: the binding signal was 0.128 log2 normalized fluorescence.

“CCGGCTCACACGTTTTATTAATAGCTAAGATTACTATATCGACG”: the binding signal is 0.662 log2 normalized fluorescence. Next, “CCGGCTGATGGCGGGTATTAATAGCTAAGATTACTATATCGACG”: 0.232 log2 normalized fluorescence; “CCGGCTTACATGTGGTATTAATAGCTAAGATTACTATATCGACG”: 0.625 log2 normalized fluorescence. Next, “CCGGCTGACGTGTGGTATTAATAGCTAAGATTACTATATCGACG”: 0.252 log2 normalized fluorescence; “CCGGCTGACTGGTCGTATTAATAGCTAAGATTACTATATCGACG”: 0.229 log2 normalized fluorescence; “CCGGCTGACACGTGAATTTAATAGCTAAGATTACTATATCGACG”: 0.712 log2 normalized fluorescence. Next, “CCGGCTGAAAGCATGTATTAATAGCTAAGATTACTATATCGACG”: 0.491 log2 normalized fluorescence; “CCGGCTGACTACATGTATTAATAGCTAAGATTACTATATCGACG”: 0.419 log2 normalized fluorescence.

For “CCGGCTGAATCAATGTATTAATAGCTAAGATTACTATATCGACG”, the binding signal is 0.252 log2 normalized fluorescence. Next, “CCGGCTGAGGGTCGGTATTAATAGCTAAGATTACTATATCGACG”: 0.137 log2 normalized fluorescence. Next, “CCGGCTGAAGGACCGTATTAATAGCTAAGATTACTATATCGACG”: 0.0673 log2 normalized fluorescence; “CCGGCTGGCACCCGGTATTAATAGCTAAGATTACTATATCGACG”: 0.242 log2 normalized fluorescence. Regarding “CCGGCTGGGTCGTGGTATTAATAGCTAAGATTACTATATCGACG”, the binding signal is 0.0754 log2 normalized fluorescence. With “CCGGCTGAAGACCAGTATTAATAGCTAAGATTACTATATCGACG”, the binding signal is 0.106 log2 normalized fluorescence. Next, “CCGGCTGACACGTCATGTTAATAGCTAAGATTACTATATCGACG”: 0.5 log2 normalized fluorescence; “CCGGCTGACTCTTGGTATTAATAGCTAAGATTACTATATCGACG”: 0.16 log2 normalized fluorescence; “CCGGCTGACACGTGATATTAATAGCTAAGATTACTATATCGACG”: 0.522 log2 normalized fluorescence. Next, “CCGGCTGATCGGCGGTATTAATAGCTAAGATTACTATATCGACG”: 0.0519 log2 normalized fluorescence; “CCGGCTGCCACGTGGAATTAATAGCTAAGATTACTATATCGACG”: 0.873 log2 normalized fluorescence; “CCGGCTTGCACGTGGTTTTAATAGCTAAGATTACTATATCGACG”: 0.716 log2 normalized fluorescence. With “CCGGCTGAACATACGTATTAATAGCTAAGATTACTATATCGACG”, the binding signal is 0.202 log2 normalized fluorescence. Consider “CCGGCTATCACGTGGGATTAATAGCTAAGATTACTATATCGACG”, for which the binding signal is 0.804 log2 normalized fluorescence. For the sequence “CCGGCTGACACGTGCTATTAATAGCTAAGATTACTATATCGACG”, the binding signal was 0.869 log2 normalized fluorescence. Next, “CCGGCCCCCACGTGGTATTAATAGCTAAGATTACTATATCGACG”: 0.854 log2 normalized fluorescence. Regarding “CCGGCTGATTACGAGTATTAATAGCTAAGATTACTATATCGACG”, the binding signal is 0.0125 log2 normalized fluorescence. Next, “CCGGCTGACACGTGCCTTTAATAGCTAAGATTACTATATCGACG”: 0.722 log2 normalized fluorescence; “CCGGCTAACACGTGGTATTAATAGCTAAGATTACTATATCGACG”: 0.946 log2 normalized fluorescence. For “CCGGCTGTCACGTGATATTAATAGCTAAGATTACTATATCGACG”, the binding signal is 0.587 log2 normalized fluorescence.

As for “CCGGCTCACACGTGATATTAATAGCTAAGATTACTATATCGACG”, the binding signal was 0.75 log2 normalized fluorescence. Next, “CCGGCTTACACGTGGAATTAATAGCTAAGATTACTATATCGACG”: 0.667 log2 normalized fluorescence; “CCGGCTGATGATGCGTATTAATAGCTAAGATTACTATATCGACG”: 0.112 log2 normalized fluorescence. Take “CCGGCAACCACGTGGTATTAATAGCTAAGATTACTATATCGACG”: the binding signal was 0.742 log2 normalized fluorescence.

Take “CCGGCGATCACGTGGTATTAATAGCTAAGATTACTATATCGACG”: the binding signal is 0.946 log2 normalized fluorescence. Next, “CCGGCGTGCACGTGGTATTAATAGCTAAGATTACTATATCGACG”: 0.856 log2 normalized fluorescence.

As for “CCGGCTGATTTAATGTATTAATAGCTAAGATTACTATATCGACG”, the binding signal was 0.0643 log2 normalized fluorescence. Next, “CCGGCTAACACAAGGTATTAATAGCTAAGATTACTATATCGACG”: 0.534 log2 normalized fluorescence; “CCGGCGTATACGTGGTATTAATAGCTAAGATTACTATATCGACG”: 0.202 log2 normalized fluorescence; “CCGGCTGACCTGTTGTATTAATAGCTAAGATTACTATATCGACG”: 0.216 log2 normalized fluorescence. Turning to “CCGGCTGAGCGCAGGTATTAATAGCTAAGATTACTATATCGACG”, the binding signal was 0.113 log2 normalized fluorescence. Next, “CCGGCTGACCATTGGTATTAATAGCTAAGATTACTATATCGACG”: 0.0788 log2 normalized fluorescence. For “CCGGCAGTCACATGGTATTAATAGCTAAGATTACTATATCGACG”, the binding signal is 0.995 log2 normalized fluorescence. As to “CCGGCCTCCACGTGGTATTAATAGCTAAGATTACTATATCGACG”, the binding signal was 0.737 log2 normalized fluorescence. Next, “CCGGCTGACCCCGTGTATTAATAGCTAAGATTACTATATCGACG”: 0.42 log2 normalized fluorescence; “CCGGCGTACACGTGGTATTAATAGCTAAGATTACTATATCGACG”: 0.671 log2 normalized fluorescence; “CCGGCTAAGACGTGGTATTAATAGCTAAGATTACTATATCGACG”: 0.411 log2 normalized fluorescence. In the case of “CCGGCTAACACGTGCTTTTAATAGCTAAGATTACTATATCGACG”, the binding signal was 0.969 log2 normalized fluorescence.

Consider “CCGGCATCCACGTGGTATTAATAGCTAAGATTACTATATCGACG”, for which the binding signal was 0.471 log2 normalized fluorescence.
